# Reference: the supplement of paper PMC9135407
# Counter-ions that a name gives are not always drawn. Among all 5,800 compounds or so, about 620 (11%) showed activity. What follows is part of a selection rich in actives, with near analogues and random picks from the rest. Unmarked numbers belong to inactive results.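 How the source made its calls: active = score above a cut-off or among the top three wells of a plate; in these data no inactive exceeds 0.85.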
# Test system: primary human hepatic stellate cells (donor 1)
# Assay: scaled lipid accumulation score (0 = DMSO-like, 1 = nortriptyline-like); higher = stronger HSC inactivation (lipid re-accumulation), active = hit call of the paper
# Settings: 48 h
# Experimental: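 Primary lipid accumulation screen in primary human hepatic stellate cell myofibroblasts (donor 1, passage 8) in 384-well plates. 100 nL of library compound was pin-transferred into 30 µL medium in duplicate, and cells were treated for 48 h. The 'Scaled' score combines distance from plate baseline, toxicity and reproducibility penalties, and is normalised to nortriptyline (positive) and DMSO (negative) controls on each plate. A hit is defined as scaled >0.85 or among the top 3 wells per plate.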
# [1] = library stock concentration: 1 mM
# [2] = library stock concentration: 10 mM
# [3] = library stock concentration: 3.33 mM
compound,measurement,setting,value
"CCCCCC#CCC#CCC#CCC#CCCCC(=O)O [5,8,11,14-Eicosatetraynoic acid]",scaled lipid accumulation score,[1],≤ -0.021
CCCCCCCCCCCCCCCC(=O)N[C@H]1CCOC1=O [N-hexadecanoyl-L-Homoserine lactone],scaled lipid accumulation score,[1],≤ 0
C(=C/CCN(C)C)(/c1c2cccc1)\c3c(cccc3)C=C2.Cl [Cyclobenzaprine hydrochloride],scaled lipid accumulation score,[2],0.991 (active)
CN(C)CCC=C1c2ccccc2C=Cc2ccccc21 [Cyclobenzaprine hydrochloride],scaled lipid accumulation score,library stock concentration: 6.4 mM,0.579
same,scaled lipid accumulation score,[2],0.568
CN(C)CCC=C1c2ccccc2C=Cc2ccccc21.Cl [Cyclobenzaprine HCl],scaled lipid accumulation score,[3],0.507 (active)
C(/c1c2cccc1)(=C/CCN(C)C)\c3c(cccc3)C=C2.Cl [Cyclobenzaprine hydrochloride],scaled lipid accumulation score,,0.86 (active)
CN(C)CCC=C1c2ccccc2C=Cc2ccccc21 [Cyclobenzaprine HCl],scaled lipid accumulation score,[2],0.745
CC(C(=O)O)c1ccc(CC2CCCC2=O)cc1 (centres undefined) [loxoprofen],scaled lipid accumulation score,[2],0.127
CC(C(=O)O)c1ccc(CC2CCCC2=O)cc1 (centres undefined),scaled lipid accumulation score,[2],≤ 0
C=C1CC[C@H](O)C/C1=C/C=C1\CCC[C@]2(C)[C@@H]([C@H](C)CCCC(C)(C)O)CC[C@@H]12 [Calcifediol],scaled lipid accumulation score,[3],≤ 0
same,scaled lipid accumulation score,library stock concentration: 5 mM,0.042
same,scaled lipid accumulation score,[2],≤ 0
Nc1nc2c(ncn2[C@@H]2O[C@H](CO)[C@@H](O)[C@@H]2O)c(=O)[nH]1 [Ara-G hydrate],scaled lipid accumulation score,[2],≤ 0
Oc1ccc(OC2CCCCO2)cc1 (centres undefined) [Deoxyarbutin],scaled lipid accumulation score,[3],≤ 0
same,scaled lipid accumulation score,[2],≤ -0.001
CC(=O)N(CC(O)CO)c1c(I)c(C(=O)NCCO)c(I)c(C(=O)NCC(O)CO)c1I (centres undefined),scaled lipid accumulation score,[2],≤ 0
O=C(OC[C@@H]1O[C@H]1c1ccccc1)Oc1ccc([N+](=O)[O-])cc1,scaled lipid accumulation score,[1],≤ 0
CCCCC[C@H](O)/C=C/[C@@H]1[C@@H](CC(=O)CCCCC(=O)O)[C@@H](O)C[C@H]1O [6-Keto-prostaglandin F1a],scaled lipid accumulation score,[1],≤ -0.021
CCCCC[C@H](O)/C=C/[C@@H]1[C@@H](CC(=O)CCCCC(=O)O)[C@@H](O)C[C@H]1O [6-keto Prostaglandin F1.alpha.],scaled lipid accumulation score,[1],≤ 0
COc1c/c(=C2\C=c3ccccc3=N2)[nH]/c1=C\c1[nH]c(C)cc1C [Obatoclax Mesylate (GX15-070)],scaled lipid accumulation score,[3],0.602
same,scaled lipid accumulation score,[2],0.617
CNCCc1ccccn1 [Betahistine hydrochloride],scaled lipid accumulation score,library stock concentration: 9.6 mM,≤ 0
CC(NCCC(c1ccccc1)c1ccccc1)c1ccccc1 (centres undefined) [Fendiline hydrochloride],scaled lipid accumulation score,,0.144
same,scaled lipid accumulation score,[2],0.431
CNCCc1ccccn1 [Betahistine 2HCl],scaled lipid accumulation score,[3],≤ 0
same,scaled lipid accumulation score,[2],≤ -0.001
CNCCc1c[nH]c(CCC(c2ccccc2)c2ccccc2)n1.O=C(O)C(=O)O.O=C(O)C(=O)O [N-Methylhistaprodifen dioxalate salt],scaled lipid accumulation score,[2],1.02 (active)
CNCCc1ccccn1 [Betahistine mesylate],scaled lipid accumulation score,,0.122
